Our source for the max activity values is PubChem BioAssay AID1224921 (Broad Institute, 2016).

In all, about 1,400 compounds went through this assay and about 350 (25%) were called active. About 2% were inconclusive and are not listed. The rule behind the calls is not given here. Only a sample is shown. Entries with a potency or affinity are not part of this list.

This assay can be described thus: inhibitors of Clostridioides difficile proliferation – 4-point retest, confirmation (AID 1224921).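 Note: plate controls were DMSO wells for no effect and levofloxacin 16 µg/mL wells for full effect.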 Particulars: Clostridioides difficile clinical isolate growth, OD600, 24 h, hits give low values; at 30 µM unless noted.
Take `C[C@H](CO)N1C[C@H](C)[C@@H](CN(C)Cc2ccc3c(c2)OCO3)Oc2ccc(NC(=O)Nc3ccc4c(c3)OCO4)cc2C1=O`: the max activity was -9.66% [at 8 µM] (inactive).

In the case of `C[C@H](CO)N1C[C@H](C)[C@@H](CN(C)S(=O)(=O)CC(F)(F)F)OCc2ccccc2-c2c(n(C)c3ccccc23)C1=O`, the max activity is 24.2% (inactive).

With `CC(C)CC#Cc1ccc2c(c1)O[C@@H](CN(C)Cc1ccncc1)[C@H](C)CN([C@H](C)CO)S2(=O)=O`, the max activity is 18.2% [at 8 µM] (inactive).

On to `C[C@@H]1CN([C@@H](C)CO)S(=O)(=O)c2ccc(C#CCC3CCCC3)cc2O[C@H]1CN(C)C(=O)CC1CC1`, for which the max activity is -15.8% [at 1.95 µM] (inactive).

As to `O=C(C[C@H]1CC[C@H](NC(=O)CCN2CCCCC2)[C@H](CO)O1)Nc1nccs1`, the max activity was -18.1% [at 8 µM] (inactive).

`C[C@@H]1CN([C@@H](C)CO)C(=O)c2cc(C#CC3CCCCC3)cnc2O[C@H]1CN(C)Cc1cccnc1`: the max activity is 21.1% (inactive).

In the case of `C[C@H](O)C#Cc1cnc2c(c1)C(=O)N([C@@H](C)CO)C[C@H](C)[C@H](CN(C)Cc1ccc(-c3ccccc3)cc1)O2`, the max activity was 31.6% (inactive).

Regarding `C[C@@H]1CN([C@@H](C)CO)C(=O)c2cc(C#CC3CCCCC3)cnc2O[C@@H]1CN(C)Cc1cccnc1`, the max activity is 58.9% (inactive).

Regarding `CCCNC(=O)N(C)C[C@H]1Oc2ncc(C#CCc3ccccc3)cc2C(=O)N([C@@H](C)CO)C[C@@H]1C`, the max activity is 16.1% (inactive).

Take `CC(=O)N(C)C[C@@H]1Oc2ncc(C#Cc3ccc(F)cc3)cc2C(=O)N([C@@H](C)CO)C[C@H]1C`: the max activity was 24.8% (inactive).

As for `COc1ccc(C#Cc2cnc3c(c2)C(=O)N([C@@H](C)CO)C[C@H](C)[C@@H](CN(C)CC2CCOCC2)O3)cc1`, the max activity was 8.65% [at 8 µM] (inactive).

As for `CCCN1C[C@@H](C)[C@@H](OC)CN(C)C(=O)c2cc(NC(=O)c3cccc(F)c3)ccc2OC[C@H]1C`, the max activity is -11.3% [at 1.95 µM] (inactive).

Take `CO[C@@H]1CN(C)C(=O)c2cc(NC(C)=O)ccc2OC[C@@H](C)N(C(=O)c2ccccn2)C[C@@H]1C`: the max activity was -15.1% [at 8 µM] (inactive).

In the case of `C[C@H]1CN([C@@H](C)CO)C(=O)Cc2cc(NS(=O)(=O)c3cccs3)ccc2O[C@@H]1CN(C)Cc1ccc(Cl)c(Cl)c1`, the max activity is 33.5% [at 8 µM] (inactive).

Turning to `COc1ccc(NC(=O)Nc2ccc3c(c2)[C@H]2C[C@H](CC(=O)N[C@@H](C)c4ccccc4)O[C@@H](CO)[C@H]2O3)cc1`, the max activity was -8.28% [at 2.1 µM] (inactive).

In the case of `Cc1ccccc1S(=O)(=O)N1[C@H](CO)[C@@H](c2ccc(C#CC3CC3)cc2)[C@@H]1C#N`, the max activity was 34.7% (inactive).

Turning to `COc1ccccc1C#Cc1ccc([C@H]2[C@@H](C#N)N(C(=O)C3CC3)[C@H]2CO)cc1`, the max activity is 22.1% [at 8 µM] (inactive).

Take `O=C(C[C@@H]1CC[C@@H](NC(=O)Nc2cc(F)ccc2F)[C@H](CO)O1)NCc1ccc2c(c1)OCO2`: the max activity is 8.77% (inactive).

Turning to `CO[C@@H](CN(C)S(=O)(=O)c1ccc(C)cc1)[C@H](C)CN(C(=O)Nc1ccccc1F)[C@@H](C)CO`, the max activity is -7.73% [at 8 µM] (inactive).

Take `CO[C@@H]1CN(C)C(=O)c2cc(NS(=O)(=O)c3cn(C)cn3)ccc2OC[C@@H](C)N(Cc2ccc(C(F)(F)F)cc2)C[C@H]1C`: the max activity was 43.6% (inactive).

As to `C[C@@H]1CCCCO[C@@H](CN(C)S(=O)(=O)c2cn(C)cn2)[C@H](C)CN([C@H](C)CO)C(=O)c2cc(NS(=O)(=O)c3ccccc3)ccc2O1`, the max activity was -10.5% [at 0.5 µM] (inactive).

Take `CO[C@@H]1CN(C)C(=O)c2ccc(NS(=O)(=O)c3cn(C)cn3)cc2OC[C@@H](C)N(Cc2ccc(C(F)(F)F)cc2)C[C@H]1C`: the max activity is 35.5% [at 8 µM] (inactive).

In the case of `C[C@@H]1CN([C@H](C)CO)C(=O)c2cc(NC(=O)Nc3cccc4ccccc34)ccc2O[C@@H](C)CCCCO[C@H]1CN(C)S(=O)(=O)c1cn(C)cn1`, the max activity was 30.5% [at 35 µM] (inactive).

Turning to `CO[C@H]1CN(C)C(=O)c2cc(NC(=O)c3cccc(F)c3)ccc2OC[C@H](C)N(C(C)=O)C[C@@H]1C`, the max activity is -4.07% [at 1.95 µM] (inactive).

As for `C[C@@H]1CN([C@H](C)CO)S(=O)(=O)c2ccc(C3=CCCCC3)cc2O[C@@H]1CN(C)Cc1ccncc1`, the max activity is 19.4% (inactive).

As to `COc1ccc(S(=O)(=O)Nc2ccc3c(c2)OC[C@@H](C)N(C)C[C@@H](C)[C@H](OC)CN(C)C3=O)cc1`, the max activity was -9.73% [at 1.95 µM] (inactive).

As to `C[C@@H]1CN([C@H](C)CO)C(=O)Cc2cc(NS(C)(=O)=O)ccc2O[C@@H]1CN(C)Cc1ccc(-c2ccccc2)cc1`, the max activity was 52.1% (inactive).

As for `O=C(C[C@@H]1C[C@@H]2c3cc(NC(=O)Nc4ccc(C(F)(F)F)cc4)ccc3O[C@@H]2[C@H](CO)O1)NCc1ccccn1`, the max activity is -9.23% [at 1.95 µM] (inactive).

`CCCC(=O)Nc1ccc2c(c1)OC[C@@H](C)N(CCc1ccccc1)C[C@H](C)[C@H](OC)CN(C)C2=O`: the max activity is -4.85% [at 1.95 µM] (inactive).

As to `C[C@H](CO)N1C[C@H](C)[C@H](CN(C)Cc2cccnc2)Oc2cc(C3=CCCCC3)ccc2S1(=O)=O`, the max activity is 37% (inactive).

As to `O=C(C[C@H]1C[C@H]2c3cc(NC(=O)Nc4ccc(F)cc4)ccc3O[C@H]2[C@@H](CO)O1)NC1CCCC1`, the max activity was -13.7% [at 8 µM] (inactive).

Consider `C[C@@H]1CN([C@H](C)CO)C(=O)c2ccccc2-c2ccccc2CO[C@@H]1CN(C)S(=O)(=O)c1ccsc1`, for which the max activity was 12% [at 1.95 µM] (inactive).

As for `COc1ccc(S(=O)(=O)Nc2ccc3c(c2)CC(=O)N([C@@H](C)CO)C[C@@H](C)[C@H](CN(C)CC2CCCCC2)O3)cc1`, the max activity is 25.5% (inactive).

With `COc1ccccc1S(=O)(=O)N[C@@H]1C=C[C@H](CC(=O)N2CCCCC2)O[C@@H]1CO`, the max activity is -6.91% [at 0.5 µM] (inactive).

As for `C[C@@H]1CN([C@@H](C)CO)C(=O)c2cccc(NC(=O)Nc3ccc(C(F)(F)F)cc3)c2O[C@H]1CN(C)S(=O)(=O)c1ccc(Cl)cc1`, the max activity was 49.8% (inactive).

Regarding `C[C@@H]1CN([C@H](C)CO)C(=O)c2cccc(NC(=O)Nc3ccc(C(F)(F)F)cc3)c2O[C@H]1CN(C)S(=O)(=O)c1ccc(Cl)cc1`, the max activity is 33.1% (inactive).

On to `C[C@H](CO)N1C[C@H](C)[C@@H](CN(C)S(=O)(=O)c2cn(C)cn2)OCCCC[C@H](C)Oc2ccc(NC(=O)Nc3cccc4ccccc34)cc2C1=O`, for which the max activity is 18.8% (inactive).

Turning to `C[C@H]1CCCCO[C@H](CN(C)S(=O)(=O)c2cn(C)cn2)[C@@H](C)CN([C@@H](C)CO)C(=O)c2cc(NC(=O)CCCN(C)C)ccc2O1`, the max activity is 5.89% [at 8 µM] (inactive).

Turning to `CC(C)NC(=O)Nc1ccc2c(c1)CC(=O)N([C@H](C)CO)C[C@@H](C)[C@@H](CN(C)Cc1ccc(-c3ccccc3)cc1)O2`, the max activity is 54.7% (inactive).

Turning to `C[C@@H]1CN([C@H](C)CO)S(=O)(=O)c2ccc(C3=CCCCC3)cc2O[C@H]1CN(C)Cc1cccnc1`, the max activity was 53.5% (inactive).

As to `CC(C)C#Cc1ccc2c(c1)O[C@@H](CN(C)Cc1ccncc1)[C@@H](C)CN([C@H](C)CO)S2(=O)=O`, the max activity is 30.4% (inactive).

For `COc1ccc(NC(=O)O[C@H]2[C@H](OC(=O)Nc3ccccc3)[C@H](OC(=O)Nc3ccccc3)[C@@H](OC)O[C@@H]2CO)cc1`, the max activity was 32.3% (inactive).

Consider `C[C@H](NC(=O)N(C)C[C@@H]1OCc2ccccc2-c2c(n(C)c3ccccc23)C(=O)N([C@H](C)CO)C[C@H]1C)c1ccccc1`, for which the max activity was 18.8% (inactive).

In the case of `CC(=O)N(C)C[C@H]1Oc2ncc(-c3ccc(C(=O)N(C)C)cc3)cc2C(=O)N([C@H](C)CO)C[C@H]1C`, the max activity was -8.17% (inactive).

With `CO[C@@H]1CN(C)C(=O)c2ccc(NC(=O)Nc3ccc4c(c3)OCO4)cc2OC[C@@H](C)NC[C@@H]1C`, the max activity is 10.6% (inactive).

As for `COCC(=O)Nc1ccc2c(c1)C(=O)N(C)C[C@@H](OC)[C@H](C)CN[C@H](C)CO2`, the max activity was -10.3% [at 1.95 µM] (inactive).

Take `COc1ccc(CN(C)C[C@H]2OCCCC[C@@H](C)Oc3ccc(NC(=O)Nc4ccc5c(c4)OCO5)cc3C(=O)N([C@@H](C)CO)C[C@@H]2C)cc1`: the max activity is 44.6% (inactive).

Turning to `C[C@@H]1CN([C@@H](C)CO)C(=O)c2ccccc2-c2ccccc2CO[C@H]1CN(C)S(=O)(=O)c1ccsc1`, the max activity was 36% (inactive).

For `C[C@@H](C(=O)N(C)C[C@H]1OCc2ccccc2-c2ccccc2C(=O)N([C@@H](C)CO)C[C@@H]1C)c1ccccc1`, the max activity is -9.53% [at 8 µM] (inactive).

Take `C[C@@H]1CCCCO[C@H](CN(C)S(=O)(=O)c2ccc(Cl)cc2)[C@H](C)CN([C@@H](C)CO)C(=O)c2cc(N(C)C)ccc2O1`: the max activity is 25.4% (inactive).

On to `O=C(N[C@H]1C=C[C@@H](CC(=O)N2CCOCC2)O[C@H]1CO)c1cccc(F)c1`, for which the max activity was 9.04% (inactive).

`C[C@@H]1CN([C@H](C)CO)C(=O)c2cc(C#C[C@@H](C)O)cnc2O[C@@H]1CN(C)Cc1ccc(-c2ccccc2)cc1`: the max activity is -9.01% [at 1.95 µM] (inactive).

With `C[C@@H]1CCCCO[C@@H](CN(C)CC2CC2)[C@H](C)CN([C@H](C)CO)C(=O)c2cc(NC(=O)Nc3cccc4ccccc34)ccc2O1`, the max activity is 12.9% (inactive).

With `COCC(=O)Nc1ccc2c(c1)C(=O)N(C)C[C@@H](OC)[C@H](C)CN(C(=O)CN1CCOCC1)[C@H](C)CO2`, the max activity was -15.1% [at 2.1 µM] (inactive).

Take `C[C@H]1CN([C@@H](C)CO)C(=O)c2cc(NC(=O)CCC(F)(F)F)ccc2O[C@H]1CN(C)Cc1ccc(-c2ccccc2)cc1`: the max activity is 46.6% (inactive).
